According to ChEMBL document CHEMBL3988442, “University of Dundee, Small-Polar-MMV Screening Library” (2021):
For some assays here: Results with a measured potency or affinity are listed apart.

How the values were obtained:
Parameters in all cases: scale not given: direction of the effect not stated beside the values
[1] = target: Protein translocase subunit SecA (Escherichia coli (strain K12)) (UniProt P10408); test: Assay to Identify E. coli SecA ATPase Inhibitors; format: functional; conditions: 30 µM
Sequence of Protein translocase subunit SecA (Escherichia coli (strain K12)) (P10408 whole entry): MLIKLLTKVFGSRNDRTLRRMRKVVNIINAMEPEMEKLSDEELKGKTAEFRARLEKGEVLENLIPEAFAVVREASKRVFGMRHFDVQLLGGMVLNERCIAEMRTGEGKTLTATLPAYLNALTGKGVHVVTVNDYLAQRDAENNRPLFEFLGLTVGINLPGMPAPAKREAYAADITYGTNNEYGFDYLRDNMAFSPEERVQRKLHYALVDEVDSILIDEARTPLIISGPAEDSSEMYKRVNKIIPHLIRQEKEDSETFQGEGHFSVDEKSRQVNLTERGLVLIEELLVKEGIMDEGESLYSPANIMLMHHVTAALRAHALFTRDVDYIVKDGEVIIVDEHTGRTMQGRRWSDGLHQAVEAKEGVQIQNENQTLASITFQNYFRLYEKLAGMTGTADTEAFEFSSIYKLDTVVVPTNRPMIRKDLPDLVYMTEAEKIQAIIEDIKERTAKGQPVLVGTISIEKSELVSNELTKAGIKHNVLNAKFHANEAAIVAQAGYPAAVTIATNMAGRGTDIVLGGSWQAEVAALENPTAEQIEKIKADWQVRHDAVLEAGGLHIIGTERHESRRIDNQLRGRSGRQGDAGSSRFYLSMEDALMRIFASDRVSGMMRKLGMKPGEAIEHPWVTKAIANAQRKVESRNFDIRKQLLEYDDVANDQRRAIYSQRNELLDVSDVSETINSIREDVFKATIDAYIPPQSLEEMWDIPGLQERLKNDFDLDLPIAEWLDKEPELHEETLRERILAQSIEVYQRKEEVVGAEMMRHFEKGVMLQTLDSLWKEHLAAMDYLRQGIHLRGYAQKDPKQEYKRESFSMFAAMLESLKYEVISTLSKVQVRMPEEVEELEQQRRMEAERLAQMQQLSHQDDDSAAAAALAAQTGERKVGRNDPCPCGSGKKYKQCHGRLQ

[2] = target: T1, Ubiquitin-activating enzyme e1, putative (Leishmania donovani (strain BPK282A1)) (UniProt E9BSI1); test: Leishmania donovani Ubiquitin Activating Enzyme (LdE1); format: functional; conditions: 30 µM
T1 sequence (whole entry): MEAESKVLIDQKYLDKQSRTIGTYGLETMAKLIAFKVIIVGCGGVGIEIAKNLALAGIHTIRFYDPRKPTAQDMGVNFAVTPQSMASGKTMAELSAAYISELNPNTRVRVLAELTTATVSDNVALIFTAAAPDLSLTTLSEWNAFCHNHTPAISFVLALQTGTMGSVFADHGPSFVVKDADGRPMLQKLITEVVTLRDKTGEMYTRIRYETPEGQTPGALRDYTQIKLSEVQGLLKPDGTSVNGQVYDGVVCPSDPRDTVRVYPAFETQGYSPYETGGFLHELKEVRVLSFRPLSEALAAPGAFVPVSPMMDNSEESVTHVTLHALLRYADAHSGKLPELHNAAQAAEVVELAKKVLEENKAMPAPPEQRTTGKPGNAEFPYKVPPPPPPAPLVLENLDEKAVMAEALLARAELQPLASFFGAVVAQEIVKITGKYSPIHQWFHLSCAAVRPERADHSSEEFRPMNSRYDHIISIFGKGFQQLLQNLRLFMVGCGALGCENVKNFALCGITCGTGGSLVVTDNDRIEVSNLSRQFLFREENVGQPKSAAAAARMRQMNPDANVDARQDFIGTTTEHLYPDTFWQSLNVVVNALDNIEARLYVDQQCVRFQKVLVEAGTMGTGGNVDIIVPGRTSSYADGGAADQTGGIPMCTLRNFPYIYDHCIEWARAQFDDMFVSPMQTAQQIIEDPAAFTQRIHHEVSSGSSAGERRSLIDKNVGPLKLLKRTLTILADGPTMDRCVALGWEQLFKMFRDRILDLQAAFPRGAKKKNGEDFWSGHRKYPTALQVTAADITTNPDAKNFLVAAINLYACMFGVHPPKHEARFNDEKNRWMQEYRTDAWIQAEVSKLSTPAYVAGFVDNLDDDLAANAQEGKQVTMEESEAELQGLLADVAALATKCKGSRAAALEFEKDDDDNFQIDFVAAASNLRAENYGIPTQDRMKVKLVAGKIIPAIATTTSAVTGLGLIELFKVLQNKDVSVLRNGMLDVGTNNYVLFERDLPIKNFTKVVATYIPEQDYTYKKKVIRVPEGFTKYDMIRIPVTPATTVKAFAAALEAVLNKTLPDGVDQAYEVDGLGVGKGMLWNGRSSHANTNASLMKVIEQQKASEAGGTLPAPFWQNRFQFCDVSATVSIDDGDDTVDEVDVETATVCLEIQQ

[3] = target: AMP-activated protein kinase, AMPK (Homo sapiens) (UniProt P54646+O43741+P54619+Q9UGJ0+Q9Y478+Q13131+Q9UGI9); test: AMP-dependent Kinase enzyme assay. An in vitro enzyme assay that detects ADP turnover that is directly proportional to AMPK activity. This uses naive AMPK that is activated during the assay with MK-8722; format: functional; conditions: 30 µM
[4] = target: Sialic acid-binding Ig-like lectin 9 (Homo sapiens) (UniProt Q9Y336); test: Hs-Siglec9 ALPHAscreen SOP 20170721; conditions: 10 µM
Sequence of Sialic acid-binding Ig-like lectin 9 (Homo sapiens) (Q9Y336 whole entry): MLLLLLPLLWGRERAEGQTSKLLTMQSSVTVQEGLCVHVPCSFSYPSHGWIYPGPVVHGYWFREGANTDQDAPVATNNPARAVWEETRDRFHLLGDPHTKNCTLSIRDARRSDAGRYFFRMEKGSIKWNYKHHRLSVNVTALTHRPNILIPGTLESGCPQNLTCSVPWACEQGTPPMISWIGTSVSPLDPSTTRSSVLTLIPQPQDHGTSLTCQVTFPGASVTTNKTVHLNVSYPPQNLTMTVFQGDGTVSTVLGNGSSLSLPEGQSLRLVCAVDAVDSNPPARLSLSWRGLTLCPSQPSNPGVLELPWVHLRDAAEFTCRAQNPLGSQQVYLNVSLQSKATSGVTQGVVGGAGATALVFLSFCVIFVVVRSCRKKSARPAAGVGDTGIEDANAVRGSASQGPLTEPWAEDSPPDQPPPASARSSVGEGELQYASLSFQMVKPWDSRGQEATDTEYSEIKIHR

[5] = test system: Trypanosoma cruzi; test: Trypanosoma cruzi phosphomannomutase and mannose-1-phosphate guanylyltransferase assay; format: functional; conditions: 10 µM
[6] = target: T2, Arginase-2, mitochondrial (Homo sapiens) (UniProt P78540); test: in vitro enzyme assay to detect the production of urea directly proportional to the activity of Arginase II; format: functional; conditions: 33.3 µM; further: in the data most compounds retested in dose-response had high values
T2 sequence (whole entry): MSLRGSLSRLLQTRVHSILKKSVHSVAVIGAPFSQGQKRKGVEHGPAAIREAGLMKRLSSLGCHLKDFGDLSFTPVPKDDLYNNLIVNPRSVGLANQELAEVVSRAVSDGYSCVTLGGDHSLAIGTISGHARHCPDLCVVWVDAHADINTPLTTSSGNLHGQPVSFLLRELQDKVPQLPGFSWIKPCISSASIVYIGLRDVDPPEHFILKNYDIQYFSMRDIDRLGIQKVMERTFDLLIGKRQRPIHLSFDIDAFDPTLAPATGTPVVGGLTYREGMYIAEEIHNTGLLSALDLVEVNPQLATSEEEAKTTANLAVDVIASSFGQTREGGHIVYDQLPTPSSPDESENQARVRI

[7] = target: T3, Proteasome subunit beta (Trypanosoma cruzi) (UniProt O96673); test: Trypanosoma cruzi proteasome chymotrypsin-like activity (TcProtChymo) assay.; further: in the data most compounds retested in dose-response had high values; format: functional; conditions: 9.37 µM
T3 sequence (whole entry): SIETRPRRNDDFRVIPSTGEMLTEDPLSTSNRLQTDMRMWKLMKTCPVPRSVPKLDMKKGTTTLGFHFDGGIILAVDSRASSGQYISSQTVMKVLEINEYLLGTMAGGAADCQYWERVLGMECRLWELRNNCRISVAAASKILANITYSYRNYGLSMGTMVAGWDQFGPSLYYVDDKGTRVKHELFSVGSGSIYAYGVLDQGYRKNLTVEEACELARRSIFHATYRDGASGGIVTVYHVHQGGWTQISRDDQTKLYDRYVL

[8] = species on record: Homo sapiens; test: To identify inhibition of the IFN signalling (Jak-Stat) pathway via expression of an eGFP reporter gene under the control of an IFN-stimulated response element (ISRE) containing MxA promoter.; format: functional; conditions: 30 µM
[9] = target: T4, Tyrosyl-tRNA synthetase, putative (Trypanosoma cruzi (strain CL Brener)) (UniProt Q4DSP6); test: Trypanosoma cruzi tyrosyl tRNA synthetase (TcYRS) _High Tyrosine SOP; format: functional; conditions: 30 µM; further: in the data most compounds retested in dose-response had high values
T4 sequence (whole entry): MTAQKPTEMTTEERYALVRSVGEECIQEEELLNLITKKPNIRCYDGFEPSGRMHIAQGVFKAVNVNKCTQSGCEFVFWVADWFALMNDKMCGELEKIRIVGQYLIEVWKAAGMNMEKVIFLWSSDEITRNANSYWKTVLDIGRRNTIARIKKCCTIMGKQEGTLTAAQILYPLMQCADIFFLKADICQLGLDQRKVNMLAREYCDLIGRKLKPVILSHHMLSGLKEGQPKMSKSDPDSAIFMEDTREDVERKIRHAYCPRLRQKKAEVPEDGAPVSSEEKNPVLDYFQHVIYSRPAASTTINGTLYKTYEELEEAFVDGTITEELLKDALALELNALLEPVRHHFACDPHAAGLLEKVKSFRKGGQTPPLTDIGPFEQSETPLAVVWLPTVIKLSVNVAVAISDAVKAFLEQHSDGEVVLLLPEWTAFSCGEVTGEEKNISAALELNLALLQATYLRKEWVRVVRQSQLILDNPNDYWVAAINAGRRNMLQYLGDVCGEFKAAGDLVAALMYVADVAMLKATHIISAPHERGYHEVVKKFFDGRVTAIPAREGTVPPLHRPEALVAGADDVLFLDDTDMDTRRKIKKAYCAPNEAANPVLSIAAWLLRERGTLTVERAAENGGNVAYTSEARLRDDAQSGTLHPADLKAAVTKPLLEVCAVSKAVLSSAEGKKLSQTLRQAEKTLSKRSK

[10] = target: T4, Tyrosyl-tRNA synthetase, putative (Trypanosoma cruzi (strain CL Brener)); test: Trypanosoma cruzi tyrosyl tRNA synthetase (TcYRS) SOP; format: functional; conditions: 30 µM
[11] = target: Chromo domain-containing protein 1 (Saccharomyces cerevisiae (strain ATCC 204508 / S288c) (Baker's yeast)) (UniProt P32657); test: ScCHD-1 Enzyme Inhibition Assay; format: functional; conditions: 30 µM; further: in the data most compounds retested in dose-response had high values
Sequence of Chromo domain-containing protein 1 (Saccharomyces cerevisiae (strain ATCC 204508 / S288c) (Baker's yeast)) (P32657 whole entry, the tested form may be a part): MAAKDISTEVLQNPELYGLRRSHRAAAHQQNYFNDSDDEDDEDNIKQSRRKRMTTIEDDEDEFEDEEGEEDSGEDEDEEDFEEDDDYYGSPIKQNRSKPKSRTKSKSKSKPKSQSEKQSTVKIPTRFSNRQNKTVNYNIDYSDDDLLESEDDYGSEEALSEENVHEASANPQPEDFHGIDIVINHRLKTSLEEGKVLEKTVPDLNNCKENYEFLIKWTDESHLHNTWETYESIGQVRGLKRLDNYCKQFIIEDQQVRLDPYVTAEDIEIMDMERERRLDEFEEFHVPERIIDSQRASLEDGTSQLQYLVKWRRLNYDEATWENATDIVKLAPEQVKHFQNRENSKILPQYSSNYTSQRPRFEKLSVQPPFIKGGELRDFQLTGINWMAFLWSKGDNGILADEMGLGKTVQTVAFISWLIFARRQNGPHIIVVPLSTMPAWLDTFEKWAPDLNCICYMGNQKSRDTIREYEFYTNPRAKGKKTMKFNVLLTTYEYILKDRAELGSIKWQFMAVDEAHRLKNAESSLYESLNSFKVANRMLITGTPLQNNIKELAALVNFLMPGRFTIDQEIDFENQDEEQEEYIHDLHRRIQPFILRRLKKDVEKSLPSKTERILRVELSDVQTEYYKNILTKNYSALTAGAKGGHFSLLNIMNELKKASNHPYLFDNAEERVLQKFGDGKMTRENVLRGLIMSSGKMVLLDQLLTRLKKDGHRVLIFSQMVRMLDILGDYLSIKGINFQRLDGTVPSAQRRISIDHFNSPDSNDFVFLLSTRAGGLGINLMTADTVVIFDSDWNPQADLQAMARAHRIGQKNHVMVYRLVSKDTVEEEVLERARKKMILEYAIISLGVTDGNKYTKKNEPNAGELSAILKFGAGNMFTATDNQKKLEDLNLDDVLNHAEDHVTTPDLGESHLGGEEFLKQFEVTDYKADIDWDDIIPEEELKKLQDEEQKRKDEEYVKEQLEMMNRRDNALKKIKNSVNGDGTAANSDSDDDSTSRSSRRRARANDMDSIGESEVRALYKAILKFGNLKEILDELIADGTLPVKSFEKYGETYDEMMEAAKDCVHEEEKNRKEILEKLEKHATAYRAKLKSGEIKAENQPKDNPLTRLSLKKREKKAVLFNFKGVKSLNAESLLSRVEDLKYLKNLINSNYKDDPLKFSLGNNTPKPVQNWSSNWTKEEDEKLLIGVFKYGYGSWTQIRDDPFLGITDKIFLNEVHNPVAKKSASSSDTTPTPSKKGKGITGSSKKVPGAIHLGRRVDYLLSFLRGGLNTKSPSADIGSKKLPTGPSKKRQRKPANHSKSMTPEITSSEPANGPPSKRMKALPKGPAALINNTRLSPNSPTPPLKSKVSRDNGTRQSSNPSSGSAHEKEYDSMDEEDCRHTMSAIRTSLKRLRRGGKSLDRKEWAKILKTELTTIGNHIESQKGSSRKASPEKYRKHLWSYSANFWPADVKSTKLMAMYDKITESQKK

Row | SMILES | Percent Effect [1] | Percent Effect [2] | Percent Effect [3] | Percent Effect [4] | Percent Effect [5] | Percent Effect [6] | Percent Effect [7] | Percent Effect [8] | Percent Effect [9] | Percent Effect [10] | Percent Effect [11]
1 | Cc1noc(C)c1CCC(=O)N1CCN(CCn2cncn2)CC1 | -2.87% | 4.17% | -6.26% | 2.38% | 0.68% | 1.77% | 21.1% | -11.6% | 8.42% | 10.3% | -3.13%
2 | CCn1nc(C)c2ncnc(NCC(=O)N3CCOCC3)c21 | -1.89% | 9.33% | -3.08% | 10.4% | 2.55% | -8.28% | 14.4% | 30.3% | -28.6% | 5.13% | -9.1%
3 | Cc1cc(NC(=O)NCc2ccccn2)n(C)n1 | -3.34% | -6.33% | 3.11% | 5.94% | 0.103% | -2.37% | 15.6% | -16.7% | 2.08% | 12.7% | -12.3%
4 | Cc1ccsc1[C@@H]1CCN(C(=O)c2cc3ccccc3[nH]2)C[C@H]1O | -2.04% | -1.39% | 0.967% | -5.71% | -6.51% | -0.442% | 15.3% | 12.8% | -3.16% | -2.56% | 2.93%
5 | COc1cccc(COCC(=O)N2CCCC(c3nncn3C)C2)c1 (configuration not stated) | -4.98% | 13.5% | -6.54% | 18.4% | 3.11% | -6.81% | 0.721% | 13.5% | 4.43% | 16.1% | -11.8%
6 | CCCNC(=O)CCNC(=O)Cc1nc(-c2ccco2)oc1C | -3.29% | 2.67% | -1.47% | 12.8% | -5.16% | 4.69% | 13.2% | 8.33% | 3.83% | 8.64% | -3.56%
7 | CC(C)(C)C(=O)NCCC(=O)NC(C)(C)c1ccc2c(c1)OCCO2 | -1.46% | -5.48% | 12.2% | -1.99% | -0.783% | 5% | 4.44% | -3.61% | 2.15% | 5% | 1.77%
8 | CCN1CCN(S(=O)(=O)c2cc(Cl)c(Cl)cc2C)CC1 | -2.56% | 2.6% | 5.2% | 3.88% | -3.83% | -4.14% | -4.99% | -8.04% | -28% | 1.24% | 3.26%
9 | CCc1ccc(C(=O)N2CCN(CC(C)O)CC2)o1 (configuration not stated) | 0.315% | 21.1% | -5.4% | -6.92% | 5.08% | 6.13% | 16.2% | 3.74% | 1.47% | 19.5% | -12.7%
10 | COCC(=O)N1CCN(C(=O)c2scnc2C)CC1 | -4.41% | 7.89% | 1.74% | 5.01% | 2.82% | -4.73% | 12.4% | 19.8% | 1.06% | 10.4% | 0.643%
11 | O=c1ccc(-c2cccs2)nn1CN1CCN(Cc2ccccc2)CC1 | -4.73% | -1.33% | 2.74% | 1.22% | 5.3% | -10.4% | 11.7% | 20.2% | 3.17% | 10.3% | -12.8%
12 | CC(C)(C)NC(=O)CN1CCN(C(=O)Nc2ccc(F)cc2F)CC1 | -2.23% | 5.48% | 8.1% | -2.38% | -8.73% | -0.399% | 6.76% | 10.3% | 3.12% | 6.17% | -2.48%
13 | COc1c(CNC2CCCc3ccccc32)c(C)nn1C (configuration not stated) | -7.16% | 21.6% | -16.2% | 24% | 4.79% | 2.23% | 12.4% | 7.25% | 2.15% | 13.6% | -5.73%
14 | CC(=O)Nc1ccc(S(=O)(=O)NC(=O)CCC2CCCO2)cc1 (configuration not stated) | -9.79% | 10.8% | -16.6% | 34.9% | 8.21% | -16.8% | 6.31% | -1.72% | 1.48% | 13.6% | -16.9%
15 | Cc1ccccc1-c1cc(NC(=O)CC(C)C)n(CCO)n1 | -2.35% | 2.63% | -11.8% | 0.669% | -6.33% | 2.37% | 5.46% | 0.574% | 3.19% | 5.2% | -3.67%
16 | Cc1nc[nH]c1CN1C[C@@H]2CC[C@H](C1)N(C(=O)CCc1cnn(C)c1)C2 | -1.58% | 6.94% | -9.43% | 16.8% | 4.96% | 29.1% | 5.09% | -11.8% | 2.1% | 7.69% | -1%
17 | O=C(Cc1c[nH]c2ccccc12)N1CCN(C(=O)c2ccoc2)CC1 | -2.06% | 13.2% | 1.95% | -3.58% | 0.487% | 14.2% | 12.9% | 21.1% | 7.45% | 18.2% | -2.68%
18 | Cc1csc(C2CCCN(C(=O)c3ccc(=O)n(C)n3)C2)n1 (configuration not stated) | -1.5% | 0% | -1.05% | -7.99% | -4.2% | 2.23% | 1.97% | -5.09% | -1.07% | -1.24% | -2.21%
19 | CC(C)(C)C(=O)NCCC(=O)NS(=O)(=O)c1ccc2c(c1)OCCO2 | -4.61% | 5.48% | 0.75% | 8.35% | 7.64% | -0.909% | 7.1% | -22.6% | 5.38% | 10% | -1.32%
20 | CC(=O)N1CCC(CN2CCN(Cc3nccn3C)C(C)C2)CC1 (configuration not stated) | -0.614% | 18.9% | -4.02% | -8.56% | -2.14% | 4.25% | 14.5% | 17.6% | 9.9% | 15.8% | -2.18%
21 | CN(C)C(=O)CN1CCCCC1c1nc(N)ncc1-c1ccccc1 (configuration not stated) | -1.46% | 2.67% | 10.4% | 1.52% | -2.95% | 2.1% | 2.56% | -0.722% | 4.25% | 6.41% | -5.48%
22 | Cc1cc(NC(=O)C(c2cccc(F)c2)N2CCOCC2)ccn1 (configuration not stated) | -4.97% | 10.5% | 2.55% | 5.76% | 1.66% | -9.47% | 10.6% | 3.19% | 2.13% | 7.79% | -7.19%
